Screening results as filed in PubChem BioAssay.
Sampled rows, rich in hits. Any-hit rate of the full collection: about 4.8%.
USP1 inh = inhibitors of human USP1/UAF1 deubiquitinase; actives 0.23% (n = 390,000); AID 743255; Potency, µM (highest dose often 57.1 µM), for inactives: top-dose activity change, negative = inhibition, most hits filed as inhibitors; recombinant USP1/UAF1, Ub-Rhodamine cleavage fluorescence; O94782; also: potency is read from the fitted curve at half-maximal effect; % is scaled to controls: 0 for no effect and ±100 for the full control effect; nearly all actives have a fitted effect of over 60% in size
Target sequence (O94782 whole entry, looked up): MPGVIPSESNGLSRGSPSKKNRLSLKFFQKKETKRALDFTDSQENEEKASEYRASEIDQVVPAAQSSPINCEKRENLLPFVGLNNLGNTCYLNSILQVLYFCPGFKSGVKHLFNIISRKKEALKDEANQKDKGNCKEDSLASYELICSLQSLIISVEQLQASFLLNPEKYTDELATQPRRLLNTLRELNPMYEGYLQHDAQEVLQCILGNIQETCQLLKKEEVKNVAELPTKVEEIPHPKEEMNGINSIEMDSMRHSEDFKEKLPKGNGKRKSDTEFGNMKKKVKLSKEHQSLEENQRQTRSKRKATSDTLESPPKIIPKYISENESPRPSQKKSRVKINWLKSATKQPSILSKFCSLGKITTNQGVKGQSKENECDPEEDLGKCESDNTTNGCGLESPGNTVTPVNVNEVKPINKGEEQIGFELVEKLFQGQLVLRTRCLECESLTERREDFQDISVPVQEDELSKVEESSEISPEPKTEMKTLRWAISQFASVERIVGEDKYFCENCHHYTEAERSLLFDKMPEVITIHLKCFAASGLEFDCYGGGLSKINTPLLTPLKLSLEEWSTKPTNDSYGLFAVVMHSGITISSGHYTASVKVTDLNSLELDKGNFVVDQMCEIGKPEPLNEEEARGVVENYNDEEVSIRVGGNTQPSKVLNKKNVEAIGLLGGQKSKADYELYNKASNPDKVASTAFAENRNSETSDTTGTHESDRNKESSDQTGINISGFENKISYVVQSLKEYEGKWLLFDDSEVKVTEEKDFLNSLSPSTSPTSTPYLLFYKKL
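In this screen, compounds sit with the deubiquitinase complex (1nM) for 15 min at room temperature before Ub-Rho is added at 150nM final. Fluorescence rise is then followed for 6 reads every 60 seconds.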
ATXN2 expr inh = inhibitors of ATXN2 expression; HEK-293 ATXN2-luciferase reporter, luminescence, 24 h; Potency, µM (highest dose often 57 µM), for inactives: at the top dose activity change, negative = inhibition, hits mostly inhibitors; actives 0.72% (n = 360,000); also: potency is read from the fitted curve at half-maximal effect; % is scaled to controls: 0 for no effect and ±100 for the full control effect; nearly all actives have a fitted effect of over 55% in size
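ATXN2-luciferase reporter cells (luciferase flanked by upstream and downstream ATXN2 gene portions) were treated 24 h at 37 °C with compounds at up to 57 uM. SteadyGlo luminescence gave expression; GF-AFC fluorescence gave viability.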
S2 tox = reduces viability in counter-screen for ATXN expression inhibitors. S2 cells (HEK-293 line with an ATXN2-luciferase reporter) viability, CellTiter-Fluor protease fluorescence, 24 h. Potency, µM (top dose mostly 56.7 µM), actives largely listed as cytotoxic. actives 0.49% (n = 400,000); also: potency is read from the fitted curve at half-maximal effect; nearly all actives have a fitted effect of over 40% in size
IL1B secr inh = blocks inflammasome-driven IL-1 beta release. activity change, % at 57.5 µM. actives 4.7% (n = 360,000). THP-1 LPS/ATP IL-1B secretion, AlphaLISA, 16 h; active compounds read low; in the data active = activity change below about -50%; inconclusive = mostly about -30% to -49%; also: % is scaled to controls: 0 for no effect and ±100 for the full control effect
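Secreted IL-1B measured by AlphaLISA bead assay after 16 h compound exposure of THP-1 cells; compounds (final up to 57.5 uM) added 1 h before LPS (250 ng/mL) and ATP (1.25 mM) stimulation; lower signal means less secretion.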
USP2a inh = blocks human ubiquitin-specific protease USP2a. O75604. USP2 core, Ub-CHOP2 coupled fluorogenic reporter, 485/531. Potency, µM (series often up to 38.3 µM), without a hit: at the top dose activity change, negative = inhibition, actives largely listed as inhibitors. actives 0.01% (n = 330,000);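 also: potency is read from the fitted curve at half-maximal effect; plate controls were DMSO wells for no effect and full inhibition by NEM control for full effect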
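USP2 core (10nM final) preincubated 30min RT with compound in 20mM Tris-HCl pH 8.0, 2mM CaCl2, 2mM beta-mercaptoethanol, 0.05% CHAPS; 25nM Ub-CHOP2 plus 25nM reporter substrate added, fluorescence (Ex485/Em531) read after 60min.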
Numbers without * were called inactive; [ ] = another dose, or the depositor's remark. Unless noted, calls follow the shape of the dose curve; as a rule, active = well fitted curve in the direction sought with a large enough effect; inconclusive = small, poorly fitted or top-dose-only effect, or another doubt; inactive = no such curve, though single readings can be large; an effect the other way counts as inactive or inconclusive.

What do the screens show for `COc1ccc2c(c1)CCc1cnc(-n3ncc(C(=O)NCCCN4CCOCC4)c3C)nc1-2`?
S2 tox: inactive

How did COc1cccc(OC)c1OCCCN1CCC(Cc2ccccc2)CC1 do in these assays?
USP1 inh: -10.7%; ATXN2 expr inh: -11.9%; S2 tox: inactive; IL1B secr inh: -65.3*; USP2a inh: 2.8%

What do the screens show for `CCOC(=O)c1c(-n2c(C)cc(C=O)c2C)sc2c1CCCC2`?
USP1 inh: -14.9%; ATXN2 expr inh: inconclusive; S2 tox: inactive; IL1B secr inh: -56.4*; USP2a inh: -5.2%

What do the screens show for `COc1cc2c(c(OC)c1OC)-c1c(cc3c(c1OC)OCO3)C[C@@H](C)[C@](C)(O)C2`?
S2 tox: inactive

What do the screens show for `Cc1ccc(S(=O)(=O)/N=C(\CN2CCOCC2)N2CCCC2)cc1`?
USP1 inh: 1.5%; ATXN2 expr inh: -9.2%; S2 tox: inactive; IL1B secr inh: -24.8; USP2a inh: 3.4%

How did CC1CC(C)(C)Nc2ccc(OC(=O)c3ccco3)cc21 (stereo not given) do in these assays?
USP1 inh: -12.3%; ATXN2 expr inh: inconclusive; S2 tox: inactive; IL1B secr inh: -114.0*; USP2a inh: 0.5%

What do the screens show for `CC1(Cc2ccc3ccccc3n2)C(=O)Nc2ccc(OC(F)(F)F)cc21` (stereo not given)?
ATXN2 expr inh: -22.2%; S2 tox: inactive; IL1B secr inh: -4.1

How did CN1c2ccccc2C(C)(C)C12C=Nc1c(cc(N3CCOCC3)c3ccccc13)O2 (stereo not given) do in these assays?
USP1 inh: inconclusive; ATXN2 expr inh: -15.3%; IL1B secr inh: -5.0; USP2a inh: -1.2%

What do the screens show for `O=C(N/N=C\c1ccc([N+](=O)[O-])s1)c1cncc(Br)c1`?
USP1 inh: -11.7%; ATXN2 expr inh: 10µM*; S2 tox: 28.2µM*; IL1B secr inh: -58.2*; USP2a inh: 1.0%

Results for COC(=O)C1=C(C)N(Cc2ccco2)C(=O)/C1=C\c1ccc([N+](=O)[O-])cc1 ?
USP1 inh: -19.0%; ATXN2 expr inh: 12.4%[11.3 µM]; S2 tox: inconclusive; IL1B secr inh: -102.1*; USP2a inh: 2.7%

How did COCc1c(C(=O)OC)nnn1-c1ccc(C(F)(F)F)cc1[N+](=O)[O-] do in these assays?
USP1 inh: -23.3%; ATXN2 expr inh: 14.1%; S2 tox: inactive; IL1B secr inh: -72.3*; USP2a inh: -0.8%

Results for CC[n+]1cccc(-c2nc3ccccc3s2)c1 ?
USP1 inh: -17.2%; ATXN2 expr inh: -27.5%; S2 tox: inactive; IL1B secr inh: 56.7; USP2a inh: -1.8%

How did CC1=NN(c2ccccc2)C(=O)/C1=C/C=C/C=C/N(C)C do in these assays?
USP1 inh: inconclusive; ATXN2 expr inh: inconclusive; S2 tox: 14.1µM*; IL1B secr inh: 19.5; USP2a inh: -11.9%

Results for COc1cc(C(=O)NCC2CCCO2)ccc1OCc1ccc(Cl)cc1Cl (stereo not given) ?
USP1 inh: -1.7%; ATXN2 expr inh: -18.1%; S2 tox: inactive; IL1B secr inh: -86.0*; USP2a inh: -9.8%

How did Cc1ccccc1CN1C[C@@H]2C[C@@H](c3cn[nH]c3-c3ccc(F)cc3)N3CCC[C@@]23C1=O do in these assays?
USP1 inh: -16.9%; ATXN2 expr inh: -21.5%; S2 tox: inactive; IL1B secr inh: -50.7*; USP2a inh: -0.7%

What do the screens show for `Cc1ccc(C(NC(=O)N2CCCCC2)=C(Cl)Cl)cc1F`?
USP1 inh: -19.9%; ATXN2 expr inh: inconclusive; S2 tox: inactive; IL1B secr inh: -70.6*; USP2a inh: 3.1%

What do the screens show for `O=C1CC(C(=O)N2CCc3ccccc32)CN1c1ccccc1` (stereo not given)?
USP1 inh: 7.1%; ATXN2 expr inh: -10.8%; S2 tox: inactive; IL1B secr inh: 8.9; USP2a inh: -4.3%

How did O=C(CSc1ccccc1C(=O)NCc1ccccc1)NC1CCCCCCC1 do in these assays?
USP1 inh: -14.2%; ATXN2 expr inh: 6.9%; S2 tox: inconclusive; IL1B secr inh: -101.0*; USP2a inh: 2.9%

How did Cc1ccc(C(=O)COC(=O)c2nc(Cl)ccc2Cl)cc1 do in these assays?
USP1 inh: -12.6%; ATXN2 expr inh: 8.1%; S2 tox: inactive; IL1B secr inh: 24.5; USP2a inh: -0.3%

What do the screens show for `Cc1cc(F)ccc1NC(=O)CCS(=O)(=O)c1cc2c(cc1C)NC(=O)CO2`?
USP1 inh: -14.1%; ATXN2 expr inh: 4.7%; S2 tox: inactive

How did Cc1ccc2nc(-c3cccc(SC4CCCCC4)c3)c(NCc3ccccc3)n2c1 do in these assays?
USP1 inh: -11.7%; ATXN2 expr inh: inconclusive; S2 tox: inconclusive; IL1B secr inh: -2.7; USP2a inh: -0.6%

What do the screens show for `Cc1ccc2[nH]c(=O)c(CN(CCCN3CCOCC3)C(=O)NC3CCCCC3)cc2c1`?
USP1 inh: -13.5%; ATXN2 expr inh: 1.1%; S2 tox: inactive; IL1B secr inh: -10.4; USP2a inh: 1.6%

Results for O=C(Nc1cccn(Cc2c(Cl)cccc2Cl)c1=O)c1ccc(Cl)cc1Cl ?
USP1 inh: -21.0%; ATXN2 expr inh: -20.1%; S2 tox: inactive; IL1B secr inh: -58.6*; USP2a inh: 2.2%

Results for CC(=O)C1=C(c2ccc(Br)cc2)C(=O)c2ccccc2C1=O ?
USP1 inh: -10.8%; ATXN2 expr inh: 3.55µM*; S2 tox: 7.08µM*; IL1B secr inh: -96.6*; USP2a inh: -0.5%

Results for O=C(c1ccccn1)N1N=C2/C(=C/c3ccc(F)cc3)CCCC2C1c1ccc(F)cc1 (stereo not given) ?
USP1 inh: -22.2%; ATXN2 expr inh: 0.1%; S2 tox: inactive; IL1B secr inh: -54.7*; USP2a inh: -0.8%

What do the screens show for `CCn1ncc(Br)c1C(=O)Nc1ccc(C(C)C)cc1`?
USP1 inh: -10.5%; ATXN2 expr inh: 4.3%; S2 tox: inactive; IL1B secr inh: -85.0*; USP2a inh: -0.7%

Results for Cc1cccc(C)c1NC(=O)CN(CC(=O)O)CC(=O)O ?
ATXN2 expr inh: 4.4%; S2 tox: inactive

How did O=C(NCCNCc1ccc(F)cc1)c1ccco1 do in these assays?
USP1 inh: -11.4%; ATXN2 expr inh: 0.2%; S2 tox: inactive; IL1B secr inh: -13.4; USP2a inh: 1.6%

How did Cc1nn2c(=O)cc(COC(=O)COc3ccccc3C)nc2s1 do in these assays?
USP1 inh: -21.6%; ATXN2 expr inh: 11.2%; S2 tox: inactive
